# Data taken from the supplement of paper PMC10849652.
# About 7,900 targets were measured; listed, in parts, are those with a hit and a random draw of the rest. About 0.6% of all pairs of compound and target were hits. A number with no mark means an inactive call.
# What was measured:
# Test in all cases: log2 fold change, soluble protein after heating vs DMSO (PISA); higher = thermal stabilisation; K562 cells, 10 uM, 30 min; active = over 0.2 and 3.5 SD of the protein, either way, in both replicates (recomputed)
# [1] = compound: COC1=CC=C(C=C1)CN2C=CC3=C2C=C(C=C3)C(=O)NO
# Method in brief: (§1)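 K562 cells at 2×10^6 cells/mL were treated for 30 min with 10 μM compound, and aliquots were heated for 3 min over 48°C-58°C before pooling. Extraction used PBS with 0.5% NP-40 at 4°C, and soluble protein was the supernatant after 21,000xg for 90 min, measured by TMTpro 16plex LC-MS/MS with channel sums equalised. Thermal stability values, relative to control samples and from duplicates, are log2 fold changes.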
# [2] = compound: CON(C)C(=O)N1N=C(c2cc(F)ccc2F)S[C@@]1(CCCN)c1ccccc1 [filanesib]
# Method in brief: as §1
# [3] = compound: CO[C@H]1C[C@@H]2CC[C@@H](C)[C@@](O)(O2)C(=O)C(=O)N2CCCC[C@H]2C(=O)O[C@H]([C@H](C)C[C@@H]2CC[C@H](n3cnnn3)[C@H](OC)C2)CC(=O)[C@H](C)/C=C(\C)[C@@H](O)[C@@H](OC)C(=O)[C@H](C)C[C@H](C)/C=C/C=C/C=C/1C [zotarolimus]
# Method in brief: as §1
# [4] = compound: COc1cc(C(=O)O)ccc1NC(=O)[C@@H]1N[C@@H](CC(C)(C)C)[C@](C#N)(c2ccc(Cl)cc2F)[C@H]1c1cccc(Cl)c1F [idasanutlin]
# Method in brief: as §1
# [5] = compound: COc1cc(Nc2ncc3c(n2)-c2ccc(Cl)cc2C(c2c(F)cccc2OC)=NC3)ccc1C(=O)O [alisertib]
# Method in brief: as §1
# [6] = compound: COc1cc2nc(-c3cc(F)ccc3O)nc(N[C@@H]3CNC[C@H]3C(C)(C)O)c2cc1OC
# Method in brief: as §1
# [7] = compound: COc1cc2ncnc(Nc3ccc(F)c(Cl)c3)c2cc1OCCCN1CCOCC1 [gefitinib]
# Method in brief: as §1
# [8] = compound: COc1cccc2cc(-c3nc([C@H]4CC[C@H](C(=O)O)CC4)n4ncnc(N)c34)[nH]c12
# Method in brief: as §1
# [9] = compound: CS(=O)(=O)CCNCc1ccc(-c2ccc3ncnc(Nc4ccc(OCc5cccc(F)c5)c(Cl)c4)c3c2)o1 [lapatinib]
# Method in brief: as §1
# [10] = compound: CS(=O)(=O)N1CCN(Cc2cc3nc(-c4cccc5[nH]ncc45)nc(N4CCOCC4)c3s2)CC1 [pictilisib]
# Method in brief: as §1
# [11] = compound: CS(=O)(=O)c1ccc(-c2cnc(N)c(C(=O)Nc3ccccc3)n2)cc1
# Method in brief: as §1
# [12] = compound: C[C@@H](Oc1cc(-c2cnn(C3CCNCC3)c2)cnc1N)c1c(Cl)ccc(F)c1Cl [crizotinib]
# Method in brief: as §1
# [13] = compound: C[C@@H]1COCCN1C2=NC(=NC(=C2)C3(CC3)S(=O)(=O)C)C4=C5C=CNC5=CC=C4
# Method in brief: as §1
# [14] = compound: C[C@H](C1=CC=C(C=C1)C(=O)NC2=C3C=CNC3=NC=C2)N
# Method in brief: as §1
# [15] = compound: C[C@H](Nc1ncnc2nc[nH]c12)c1cc2cccc(Cl)c2c(=O)n1-c1ccccc1 [duvelisib]
# Method in brief: as §1
# [16] = compound: Cc1cc(Nc2cc(CN3CCOCC3)c3nc(C)c(Cc4ccc(Cl)cc4F)n3n2)n[nH]1 [gandotinib]
# Method in brief: as §1
# [17] = compound: Cc1cc(Nc2cc(N3CCN(C)CC3)nc(Sc3ccc(NC(=O)C4CC4)cc3)n2)n[nH]1 [tozasertib]
# Method in brief: as §1
# [18] = compound: Cc1cc(SCc2sc(-c3ccc(C(F)(F)F)cc3)nc2C)ccc1OCC(=O)O
# Method in brief: as §1
# [19] = compound: Cc1ccc(-n2nc(C(C)(C)C)cc2NC(=O)Nc2ccc(OCCN3CCOCC3)c3ccccc23)cc1 [doramapimod]
# Method in brief: as §1
# [20] = compound: Cc1ccc(C(=O)N(CCCN)[C@@H](c2nc3cc(Cl)ccc3c(=O)n2Cc2ccccc2)C(C)C)cc1 [ispinesib]
# Method in brief: as §1
# Sequence of UniProt Q66PJ3 (Q66PJ3 whole entry, looked up): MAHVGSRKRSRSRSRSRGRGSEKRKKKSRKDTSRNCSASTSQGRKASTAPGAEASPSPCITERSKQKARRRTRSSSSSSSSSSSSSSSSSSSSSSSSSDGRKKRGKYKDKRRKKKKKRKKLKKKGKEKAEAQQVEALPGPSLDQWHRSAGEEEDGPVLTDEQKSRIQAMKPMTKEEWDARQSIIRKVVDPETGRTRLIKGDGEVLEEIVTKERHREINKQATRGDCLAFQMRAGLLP
# Sequence of UniProt Q9UII2 (Q9UII2 whole entry, looked up): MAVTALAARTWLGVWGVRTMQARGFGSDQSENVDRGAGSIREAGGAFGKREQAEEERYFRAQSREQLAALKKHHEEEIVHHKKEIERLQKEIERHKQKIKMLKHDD
# Sequence of UniProt Q14457 (Q14457 whole entry, looked up): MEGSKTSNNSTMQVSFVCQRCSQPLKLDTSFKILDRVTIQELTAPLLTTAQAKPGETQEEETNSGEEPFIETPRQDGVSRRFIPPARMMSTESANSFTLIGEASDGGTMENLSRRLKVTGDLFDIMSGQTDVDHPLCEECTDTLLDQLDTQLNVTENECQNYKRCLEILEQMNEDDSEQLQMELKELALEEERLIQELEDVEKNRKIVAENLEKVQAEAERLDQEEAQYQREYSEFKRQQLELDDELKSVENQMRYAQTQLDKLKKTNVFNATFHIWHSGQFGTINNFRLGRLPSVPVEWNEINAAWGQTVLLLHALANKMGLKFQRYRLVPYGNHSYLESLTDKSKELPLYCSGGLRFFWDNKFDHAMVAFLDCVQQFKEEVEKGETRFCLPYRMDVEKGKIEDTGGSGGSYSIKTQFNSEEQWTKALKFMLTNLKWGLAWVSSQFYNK
# Sequence of UniProt Q9Y487 (Q9Y487 whole entry, looked up): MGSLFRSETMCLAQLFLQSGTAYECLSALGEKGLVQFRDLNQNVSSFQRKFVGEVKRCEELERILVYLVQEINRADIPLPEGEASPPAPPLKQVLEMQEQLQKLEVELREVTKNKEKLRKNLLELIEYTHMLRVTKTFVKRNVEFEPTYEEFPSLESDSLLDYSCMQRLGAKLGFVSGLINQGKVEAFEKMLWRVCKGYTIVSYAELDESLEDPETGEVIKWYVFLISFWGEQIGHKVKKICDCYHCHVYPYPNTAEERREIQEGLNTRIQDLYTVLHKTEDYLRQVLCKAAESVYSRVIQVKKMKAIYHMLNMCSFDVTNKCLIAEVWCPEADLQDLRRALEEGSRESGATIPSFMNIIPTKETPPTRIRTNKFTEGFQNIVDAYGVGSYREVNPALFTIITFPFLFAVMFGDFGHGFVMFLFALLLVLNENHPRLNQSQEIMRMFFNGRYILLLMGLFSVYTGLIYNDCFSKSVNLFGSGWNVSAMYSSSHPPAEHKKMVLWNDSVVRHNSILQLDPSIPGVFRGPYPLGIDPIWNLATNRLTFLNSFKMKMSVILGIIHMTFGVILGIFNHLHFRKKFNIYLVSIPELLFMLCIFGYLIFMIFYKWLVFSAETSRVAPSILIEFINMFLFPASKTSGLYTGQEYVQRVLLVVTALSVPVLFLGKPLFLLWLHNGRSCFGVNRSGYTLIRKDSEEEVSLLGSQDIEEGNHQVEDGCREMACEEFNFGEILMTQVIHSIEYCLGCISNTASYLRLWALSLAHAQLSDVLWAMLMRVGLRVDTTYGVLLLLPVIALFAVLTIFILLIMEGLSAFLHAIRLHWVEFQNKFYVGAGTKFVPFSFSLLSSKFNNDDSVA
# Sequence of UniProt P35611 (P35611 whole entry, looked up): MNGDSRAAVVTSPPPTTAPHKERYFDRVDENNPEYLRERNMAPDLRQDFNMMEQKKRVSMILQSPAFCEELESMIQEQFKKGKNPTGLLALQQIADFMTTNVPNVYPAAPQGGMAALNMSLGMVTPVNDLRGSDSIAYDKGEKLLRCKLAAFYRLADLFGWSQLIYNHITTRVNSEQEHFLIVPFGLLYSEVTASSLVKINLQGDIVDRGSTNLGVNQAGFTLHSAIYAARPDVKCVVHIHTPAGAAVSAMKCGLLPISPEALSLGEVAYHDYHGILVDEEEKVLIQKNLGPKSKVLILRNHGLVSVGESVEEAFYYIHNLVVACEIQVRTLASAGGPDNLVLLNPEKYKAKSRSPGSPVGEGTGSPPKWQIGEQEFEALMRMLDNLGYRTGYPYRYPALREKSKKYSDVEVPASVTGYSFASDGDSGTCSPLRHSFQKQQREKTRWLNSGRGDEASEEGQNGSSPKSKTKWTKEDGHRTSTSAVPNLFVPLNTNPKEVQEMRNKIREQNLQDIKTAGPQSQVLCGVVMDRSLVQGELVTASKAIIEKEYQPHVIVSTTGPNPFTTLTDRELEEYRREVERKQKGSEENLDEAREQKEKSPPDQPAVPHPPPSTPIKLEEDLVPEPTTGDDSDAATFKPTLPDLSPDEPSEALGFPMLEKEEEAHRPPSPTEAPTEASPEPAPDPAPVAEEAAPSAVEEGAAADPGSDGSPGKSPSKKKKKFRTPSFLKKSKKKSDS
# Sequence of UniProt O00763 (O00763 whole entry, looked up): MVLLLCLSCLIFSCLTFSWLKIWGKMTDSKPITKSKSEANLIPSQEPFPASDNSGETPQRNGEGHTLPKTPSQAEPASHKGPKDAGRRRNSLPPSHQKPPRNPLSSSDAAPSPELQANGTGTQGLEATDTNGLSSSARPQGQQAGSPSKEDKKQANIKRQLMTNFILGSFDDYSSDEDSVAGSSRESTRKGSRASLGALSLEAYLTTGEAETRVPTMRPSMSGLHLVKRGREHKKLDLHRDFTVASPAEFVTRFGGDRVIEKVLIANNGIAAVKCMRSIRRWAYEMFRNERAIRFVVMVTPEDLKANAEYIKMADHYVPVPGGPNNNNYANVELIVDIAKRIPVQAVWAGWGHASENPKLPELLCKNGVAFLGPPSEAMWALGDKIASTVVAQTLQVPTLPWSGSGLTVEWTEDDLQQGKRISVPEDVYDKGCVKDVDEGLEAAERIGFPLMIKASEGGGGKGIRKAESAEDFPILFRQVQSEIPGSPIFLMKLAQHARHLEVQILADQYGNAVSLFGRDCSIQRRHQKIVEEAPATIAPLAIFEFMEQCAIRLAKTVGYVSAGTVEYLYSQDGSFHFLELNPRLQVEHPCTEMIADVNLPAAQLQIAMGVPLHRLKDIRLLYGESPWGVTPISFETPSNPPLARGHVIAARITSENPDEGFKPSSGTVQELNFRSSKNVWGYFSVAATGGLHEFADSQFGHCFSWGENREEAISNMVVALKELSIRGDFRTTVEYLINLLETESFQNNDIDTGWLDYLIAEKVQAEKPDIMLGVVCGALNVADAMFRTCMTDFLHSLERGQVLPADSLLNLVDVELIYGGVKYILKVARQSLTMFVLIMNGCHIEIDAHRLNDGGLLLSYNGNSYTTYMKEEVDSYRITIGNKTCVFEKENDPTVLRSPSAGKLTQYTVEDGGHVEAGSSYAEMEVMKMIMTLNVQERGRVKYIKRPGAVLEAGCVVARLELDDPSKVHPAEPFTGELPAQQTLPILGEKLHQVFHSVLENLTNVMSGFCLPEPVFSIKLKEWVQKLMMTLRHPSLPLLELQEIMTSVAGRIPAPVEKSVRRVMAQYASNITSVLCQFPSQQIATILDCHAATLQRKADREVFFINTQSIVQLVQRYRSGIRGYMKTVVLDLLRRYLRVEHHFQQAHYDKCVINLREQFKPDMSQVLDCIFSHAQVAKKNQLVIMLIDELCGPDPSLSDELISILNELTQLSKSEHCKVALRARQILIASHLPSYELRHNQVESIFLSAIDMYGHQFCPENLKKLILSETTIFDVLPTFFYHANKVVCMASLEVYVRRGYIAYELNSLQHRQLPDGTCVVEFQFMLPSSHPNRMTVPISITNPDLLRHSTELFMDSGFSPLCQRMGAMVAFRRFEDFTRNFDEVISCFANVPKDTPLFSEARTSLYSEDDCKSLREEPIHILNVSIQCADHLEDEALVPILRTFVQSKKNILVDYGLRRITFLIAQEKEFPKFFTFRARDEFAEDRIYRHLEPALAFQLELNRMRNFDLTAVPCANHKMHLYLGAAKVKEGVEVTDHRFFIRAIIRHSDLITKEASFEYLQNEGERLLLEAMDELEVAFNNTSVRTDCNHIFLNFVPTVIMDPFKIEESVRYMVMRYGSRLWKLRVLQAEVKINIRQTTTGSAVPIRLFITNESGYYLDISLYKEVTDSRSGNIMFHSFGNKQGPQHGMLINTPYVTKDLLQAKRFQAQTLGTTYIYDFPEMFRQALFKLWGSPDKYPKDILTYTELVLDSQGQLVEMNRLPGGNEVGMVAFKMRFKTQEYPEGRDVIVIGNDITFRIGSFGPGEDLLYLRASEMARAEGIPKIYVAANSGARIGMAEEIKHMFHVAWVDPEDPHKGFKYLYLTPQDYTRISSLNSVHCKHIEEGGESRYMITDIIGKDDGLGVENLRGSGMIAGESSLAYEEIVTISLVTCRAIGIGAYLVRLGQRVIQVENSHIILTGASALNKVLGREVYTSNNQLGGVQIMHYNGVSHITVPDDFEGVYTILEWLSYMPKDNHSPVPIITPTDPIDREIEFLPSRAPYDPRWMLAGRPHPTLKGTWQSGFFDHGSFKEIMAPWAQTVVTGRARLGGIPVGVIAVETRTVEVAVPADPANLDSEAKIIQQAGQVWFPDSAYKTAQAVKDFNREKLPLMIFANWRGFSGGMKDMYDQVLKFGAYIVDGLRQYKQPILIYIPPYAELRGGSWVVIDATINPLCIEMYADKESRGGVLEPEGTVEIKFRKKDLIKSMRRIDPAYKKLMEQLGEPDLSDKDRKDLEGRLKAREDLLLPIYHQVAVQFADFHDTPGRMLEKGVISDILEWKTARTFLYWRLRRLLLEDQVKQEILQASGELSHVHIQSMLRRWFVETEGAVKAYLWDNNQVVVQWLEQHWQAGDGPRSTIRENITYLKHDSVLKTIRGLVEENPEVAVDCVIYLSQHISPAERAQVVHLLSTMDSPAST
# Sequence of UniProt Q10589 (Q10589 whole entry, looked up): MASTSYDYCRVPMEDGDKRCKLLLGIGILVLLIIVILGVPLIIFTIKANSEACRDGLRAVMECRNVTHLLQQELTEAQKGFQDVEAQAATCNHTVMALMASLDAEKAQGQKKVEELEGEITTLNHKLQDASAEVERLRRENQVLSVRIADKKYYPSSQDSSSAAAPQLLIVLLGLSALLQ
Target,log2 fold change [1],log2 fold change [2],log2 fold change [3],log2 fold change [4],log2 fold change [5],log2 fold change [6],log2 fold change [7],log2 fold change [8],log2 fold change [9],log2 fold change [10],log2 fold change [11],log2 fold change [12],log2 fold change [13],log2 fold change [14],log2 fold change [15],log2 fold change [16],log2 fold change [17],log2 fold change [18],log2 fold change [19],log2 fold change [20]
BST2 (UniProt Q10589),-0.064,-0.05,0.041,-0.044,-0.059,-0.028,-0.022,0.007,0.038,0.036,-0.023,0.066,0.006,-0.055,-0.004,-0.016,-0.009,-0.074,0.023,-0.078
ARL6IP4 (UniProt Q66PJ3),-0.025,0.023,0.014,0.172,-0.053,0.002,-0.039,0.05,-0.023,-0.007,0.014,0.026,0.036,-0.093,0.039,0.114,-0.005,-0.038,0.013,-0.051
BID isoform 2 (UniProt P55957),0.045,0.016,0.08,0.016,-0.045,-0.006,0,0.089,0.005,0.038,0.047,0.087,0.409 (active),-0.019,0.049,-0.012,-0.012,-0.003,-0.013,0.022
ALDH2 (UniProt P05091),-0.011,-0.142,0.055,-0.104,0.015,-0.006,0.028,0.069,-0.02,0.043,-0.047,-0.044,0.051,-0.038,0.056,-0.088,-0.039,0.022,0.033,-0.023
ADD1 isoform 3 (UniProt P35611),0.071,0.013,-0.025,0.014,-0.059,-0.009,0.007,0.066,0.015,-0.004,0.018,0.005,-0.011,-0.109,0.011,-0.054,-0.008,-0.015,0.001,0.045
ARMC10 (UniProt Q8N2F6),0.011,0.046,0.107,-0.092,-0.039,0.117,0.004,-0.133,-0.01,0.07,0.002,-0.04,0.016,0.006,0.033,-0.09,0.065,0.108,0.018,0.027
AK6 (UniProt Q9Y3D8),0.009,-0.052,0.003,0.012,-0.035,0.053,0.03,0.006,-0.049,-0.01,0.151,-0.156,0.175,0.115,0.075,-0.049,0.036,0.065,0.008,-0.085
ADK (UniProt P55263),-0.009,-0.013,-0.014,-0.083,-0.037,0.015,0.199,0.007,0.21,0.167,0.144,0.275,0.034,-0.105,0.114,0.276,0.015,-0.061,-0.039,0.112
BECN1 (UniProt Q14457),0.094,-0.005,-0.142,-0.159,-0.081,0.117,0,-0.045,0.008,0.086,0.141,-0.126,0.043,0.093,0.283 (active),0.138,0.034,-0.066,-0.004,-0.019
ACADVL isoform 3 (UniProt P49748),0,-0.069,0.019,-0.04,-0.031,-0.089,-0.019,0.025,-0.12,0.093,0.042,0.021,0.078,-0.058,0.081,-0.01,0.003,-0.005,-0.065,-0.01
AGPAT5 (UniProt Q9NUQ2),-0.043,-0.153,0,-0.044,0.113,-0.111,0.018,0.071,0.119,0.062,0.035,-0.117,0.151,-0.014,0.065,-0.09,0.002,-0.029,0.001,-0.145
ACACB (UniProt O00763),-0.019,0.258,0.132,-0.042,-0.168,0.039,-0.02,-0.371,0.068,0.038,0.078,-0.152,-0.13,0.341,-0.113,0.041,-0.013,0.289,0.168,-0.188
ATP6V0A2 (UniProt Q9Y487),-0.029,-0.083,0.011,0.004,-0.082,-0.07,-0.058,-0.056,0.016,-0.071,-0.002,-0.197,-0.048,0.07,-0.062,-0.006,0.014,0.064,0.09,-0.18
ATP5IF1 (UniProt Q9UII2),-0.02,-0.067,0.004,0.093,-0.062,0.024,0.013,0.03,-0.043,-0.016,0.004,0.058,-0.006,0.018,-0.035,-0.056,-0.079,-0.082,-0.015,-0.019
BTAF1 (UniProt O14981),0.018,-0.006,-0.004,-0.095,0.175,0.093,-0.045,-0.028,-0.01,-0.032,0.055,-0.076,0.094,0.041,-0.016,-0.05,0.015,0.044,0.006,0.016
BZW2 (UniProt Q9Y6E2),-0.029,-0.05,0.02,-0.126,-0.056,0.011,-0.009,0.023,-0.055,-0.034,0.006,-0.146,0.096,-0.037,-0.001,-0.218,0.011,0.047,-0.047,-0.072
